Consider 31 compounds from PubChem BioAssay AID504397 (Broad Institute, 2011).

Structures are written as SMILES. Potency and affinity values are given separately. Active and inactive are the calls of the source. The rule behind the calls is not given here.

This experiment can be described thus: mammalian cell cytotoxicity, dose response, cytotoxicity control, plate reader, cherry-pick samples (AID 504397). The conditions noted are these: plate reader viability; series mostly up to 35 µM; activity change, negative = toxicity: at the top concentration.
With `O=C(c1cc(-c2ccccc2)nc2ccccc12)N1CCN(c2ccccn2)CC1`, the “activity change, negative = toxicity” value was -3.93% (inactive). As for `Cc1cccc(-c2nnc(SCc3ccc(C#N)cc3)n2Cc2ccco2)c1`, the “activity change, negative = toxicity” value was -1.35% (inactive). For the compound `CN(C)S(=O)(=O)c1ccc(NC(=O)/C=C/c2ccccc2Cl)cc1`, the “activity change, negative = toxicity” value is -5.34% (inactive). Consider `Cc1cccc(Nc2ccccc2C(=O)OCC(=O)N(C)C2CCS(=O)(=O)C2)c1C` (stereo unspecified), for which the “activity change, negative = toxicity” value is -4.75% (inactive). With `CN(C)CCCN(C(=O)c1cc(-c2cccs2)nc2ccccc12)c1nc2ccc(F)cc2s1`, the “activity change, negative = toxicity” value was -4.11% (inactive). As for `O=C(COC(=O)c1ccccc1Cc1ccccc1)NC1CCS(=O)(=O)C1` (stereo unspecified), the “activity change, negative = toxicity” value was -7.75% (inactive). For `CN(C)CCN(C(=O)c1ccc2ccccc2c1)c1nc2ccc(F)cc2s1`, the “activity change, negative = toxicity” value is 1.11% (inactive). `O=[N+]([O-])c1ccc(-c2cnc(SC(c3ccccc3)c3ccccc3)[nH]2)cc1`: the “activity change, negative = toxicity” value was -1.02% (inactive). To `O=C(C(Cc1ccccc1)N1C(=O)c2ccccc2C1=O)N1c2ccccc2CCc2ccccc21` (stereo unspecified) belongs -2.68% (inactive); to `CS(=O)(=O)Cc1ccc(C(=O)N(CCc2ccccc2)Cc2ccccc2)cc1`, -5.83% (inactive); to `CCOc1ccc(N(Cc2ccc(OC)cc2)C(=O)c2ccco2)cc1`, -1.84% (inactive). Regarding `CCOc1ccc(-n2c(SCc3ccc([N+](=O)[O-])cc3)nnc2-c2ccc(OC)cc2)cc1`, the “activity change, negative = toxicity” value was -5.42% (inactive). Consider `Cc1ccc(N=Cc2c(O)n(C)c(=O)n(C)c2=O)nc1`, for which the “activity change, negative = toxicity” value was -5.66% (inactive). Regarding `Cc1ccc(OCCn2c3ccccc3n3nc(C)c(=O)nc23)cc1`, the “activity change, negative = toxicity” value is -7.09% (inactive).

For the compound `COc1cccc(/C=N/NC(=O)c2nnn(-c3nonc3N)c2C(C)C)c1OCc1ccc(F)cc1`, the “activity change, negative = toxicity” value was -3.78% (inactive). Regarding `COc1ccc(CN2CCN(C(c3ccc(F)cc3)c3ccc(F)cc3)CC2)c(OC)c1OC`, the “activity change, negative = toxicity” value was 6.9% (inactive). To `O=C(CCNS(=O)(=O)c1ccc2[nH]c(=O)oc2c1)NCc1ccccc1` belongs -5.41% (inactive); to `NC(=NCCCCCCN=C(N)/N=C(\N)Nc1ccc(Cl)cc1)/N=C(\N)Nc1ccc(Cl)cc1`, -4.22% (inactive). Consider `CS(=O)(=O)c1ccc(C(=O)OCC(=O)N(CCc2ccccc2)Cc2ccccc2)cc1`, for which the “activity change, negative = toxicity” value was -7.79% (inactive). For `CN(C(=O)COC(=O)c1cc([N+](=O)[O-])ccc1Sc1ccccc1)C1CCS(=O)(=O)C1` (stereo unspecified), the “activity change, negative = toxicity” value was 0.067% (inactive).

On to `CCn1cc(/C=C(\NC(=O)c2ccccc2Cl)C(=O)N2CCOCC2)c2ccccc21`, for which the “activity change, negative = toxicity” value was -5.63% (inactive). `O=C(Nc1ccc2c(c1)CCC2)c1ccccc1Br`: the “activity change, negative = toxicity” value was -7.83% (inactive). With `Nc1nonc1-n1nnc(C(=O)N/N=C/c2ccoc2)c1CSc1ccccc1`, the “activity change, negative = toxicity” value is 3.08% (inactive).

Turning to `Cc1ccc(/C=N/NC(=O)c2nnn(-c3nonc3N)c2C(C)C)o1`, the “activity change, negative = toxicity” value was 0.746% (inactive). Regarding `COc1ccc(-n2c(SCc3ccc([N+](=O)[O-])cc3)nnc2-c2ccc(C)cc2)cc1`, the “activity change, negative = toxicity” value was 4.62% (inactive). For `CCOC(=O)[C@@H]1[C@H]2COc3ccc(Br)cc3[C@@H]2N2C(=O)N(c3cccc(Cl)c3)C(=O)[C@]12C`, the “activity change, negative = toxicity” value was -3.87% (inactive). The same measure for `CC(C)c1c(C(=O)N/N=C/c2c[nH]c3ccccc23)nnn1-c1nonc1N`: -5.13% (inactive); for `Cc1ccc2nc(N(CCN(C)C)C(=O)c3ccc4ccccc4c3)sc2c1`: -1.54% (inactive); for `CCOC(=O)c1cc(-c2ccccc2)sc1NC(=O)C(C)Sc1nnnn1C` (stereo unspecified): 7.59% (inactive). As to `COc1ccccc1N1CCN(c2ncc(C(=O)N3CCN(c4cccc(Cl)c4)CC3)c3ccccc23)CC1`, the “activity change, negative = toxicity” value is -4.58% (inactive). `CC(/C=N\NC(=O)CN1CCN(S(=O)(=O)c2ccc(C)cc2)CC1)=C\c1ccccc1`: the “activity change, negative = toxicity” value is -8.35% (inactive).
